Assay outcomes from PubChem BioAssay.
This is a sample that favours compounds with a hit; in the whole collection about 19% have one here.
Pf growth 48h: P. falciparum growth inhibition at 48 hours (one generation); 310,000 compounds, 5.9% hits; P. falciparum luciferase growth in erythrocytes, 48 h; Potency, µM (titrated, usually from 28.7 µM), most hits filed as inhibitors
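In quantitative HTS format, infected erythrocytes bearing luciferase-reporter parasites were treated for a single generation at 37 C. Luminescence after adding detection reagent served as the growth measure.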
Pf growth 96h: P. falciparum growth inhibition at 96 hour, primary screen for plastid delayed-death inhibitors | P. falciparum luciferase reporter growth, 96 h | Potency, µM (highest dose often 28.7 µM), usual class: inhibitors | AID 504834 | 320,000 compounds, 6.9% hits
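Plates of compound plus infected erythrocytes (2% hematocrit, 0.05% parasitemia final) incubate 96 hours, 37 C, 5% CO2. Detection reagent added; reduced luminescence from the parasites' luciferase reporter flags inhibition.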
SARS PLP yeast: blocks SARS-CoV papain-like protease in a yeast assay | S. cerevisiae expressing SARS-CoV PLpro, growth rescue | Potency, µM (top dose mostly 32.9 µM), usual class: activators | 330,000 compounds, 0.19% hits | AID 485353; calls by dose curve; further: nearly all actives have a fitted effect of over 55% in size
Shiga inhibitor: Shiga toxin inhibition | inhibition, % at 38.7 µM | Vero cells, Shiga toxin protein synthesis inhibition reporter | 290,000 compounds, 9.2% hits; in the data active means inhibition mostly above about 28%, no sharp cut-off; inactive means mostly below about 43%
AMA1 RON2 block: inhibitors of Plasmodium falciparum AMA1-RON2 interaction | AID 720542 | 360,000 compounds, 0.2% hits | Potency, µM (doses to about 58.2 µM), usual class: inhibitors | AlphaScreen AMA1-biotinylated RON2 peptide binding; further: nearly all actives have a fitted effect of over 45% in size
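AMA1 (3D7) with his tag at 25 nM final met compounds first, then biotinylated RON2 peptide at 25 nM; detection used donor plus acceptor beads, 10 µg/mL apiece, read by AlphaScreen after 30 min at room temperature.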
CHX counter: counter-screen hit for Shiga toxin inhibitors, cycloheximide. AID 2314. 300,000 compounds, 12% hits. cell reporter, cycloheximide protein synthesis inhibition counterscreen. max response, %; in the data active means max response mostly above about 13%, no sharp cut-off; inactive means mostly below about 14%; further: read at 38.3 µM for the half of the compounds with a filed dose
Hits are given with their value; - = inactive; ? = inconclusive; . = not tested or not shown; [ ] = dose if it differs, or a comment. Unless noted, the call rests on the fitted dose curve; in most records, active means well fitted curve in the direction sought with a large enough effect; inconclusive means small, poorly fitted or top-dose-only effect, or another doubt; inactive means no such curve, though single readings can be large; an effect the other way counts as inactive or inconclusive.

SMILES | Pf growth 48h | Pf growth 96h | SARS PLP yeast | Shiga inhibitor | AMA1 RON2 block | CHX counter
Cc1ccccc1NC(=O)C[n+]1cc(-c2ccccc2)n2c1CCC2 | ? | 5.9µM | - | - | - | -
O=C(Nc1cnc2sccn2c1=O)c1ccc(Cl)cc1Cl | - | . | - | 120 | - | 38
Cn1cnnc1SCC(=O)c1ccc2c(c1)OCCO2 | . | - | - | 49 | - | -
NC(N)=NS(=O)(=O)c1ccc(N/C=C\C(=O)c2ccncc2)cc1 | - | - | - | - | - | -
CCC(C)C(=O)Nn1c(C2CC2)nc2cc(OC)c(OC)cc2c1=O (stereo not drawn) | - | ? | - | - | - | -
CC1CCCN(C(=O)Cn2c(=O)oc3cc(S(=O)(=O)N4CCCCC4)ccc32)C1 (stereo not drawn) | 1.3µM | ? | - | - | - | -
CCOc1cc(NC(=O)c2ccccn2)c(OCC)cc1NC(=O)c1ccccc1 | - | - | - | - | - | -
COc1cc(/C=N\NC(=O)c2ccccc2F)ccc1Oc1ccc([N+](=O)[O-])cn1 | - | - | - | - | - | 16
N#C/C(=C\c1ccc(OC(=O)c2ccc(Cl)s2)cc1)c1nc2ccccc2[nH]1 | - | ? | - | 17.4 | - | 49.5
CCc1nc2ccc(C(=O)Nc3cccc(OCC(=O)N(C)C)c3)cn2c1N(C)Cc1cc2ccccc2s1 | . | . | . | . | - | .
COc1ccc2[nH]c(CN3CCC(n4nccc4NC(=O)C4CC4)CC3)c(C)c2c1 | - | ? | - | - | - | -
Cc1cc2cc(C(c3nnnn3Cc3ccccc3)N3CCc4ccccc43)c(=O)[nH]c2cc1C (stereo not drawn) | . | 5.2µM | - | - | - | -
Cc1ccccc1NC(=O)CSCc1cc(=O)n2ccsc2n1 | - | - | - | - | - | -
Cc1ccc(NC(=O)c2ccc(CSc3ccccn3)cc2)c(O)c1 | 1.47µM | 3.7µM | - | - | - | -
Cc1ccc2nc(NC(=O)c3ccc(OCC4CCCO4)cc3)sc2c1 (stereo not drawn) | - | ? | - | 92 | - | 46
O=C(NCc1ccc2c(c1)OCO2)c1ccc(COc2cc(Cl)ccc2Cl)o1 | . | 6.6µM | - | - | - | -
O=S(Cc1ccc(Br)cc1)Cc1nnc(SCc2c(Cl)cccc2Cl)n1-c1ccccc1 (stereo not drawn) | ? | ? | - | - | - | -
OC(Cc1ccccc1Br)c1ncc(-c2cccc(C(F)(F)F)c2)[nH]1 (stereo not drawn) | . | . | . | . | - | .
CCN(CC)S(=O)(=O)c1cccc(C(=O)N2CCCc3ccccc32)c1 | - | - | - | 38 | - | 21
Cc1ccc(C)c(NC(=S)NCCN(C2CCCCC2)C2CCCC2)c1 | 10.4µM | ? | - | - | - | -
C=C1CCN([C@H](C(=O)NCc2ccc(Cl)cc2)C(C)C)S(=O)(=O)c2ccccc21 | - | ? | - | - | - | -
O=C(/C=C/c1ccccc1Cl)NC1CCCCC1 | - | - | - | 26.5 | - | 32.9
O=c1c2ccccc2[nH]c(=S)n1-c1ccc2c(c1)OCCO2 | ? | ? | - | 99 | - | 45
CCc1nc(C)ccc1OC(=O)C12CC3CC(CC(C3)C1)C2 | - | 0.59µM | - | - | - | -
Cc1ccc(CONC(=O)c2ccc(OC(F)F)cc2)cc1 | - | - | - | 69 | - | 24
SMILES | Pf growth 48h | Pf growth 96h | SARS PLP yeast | Shiga inhibitor | AMA1 RON2 block | CHX counter
S=C(c1ccc(-c2cccc(Cl)c2)o1)N1CCOCC1 | - | - | - | 188 | ? | 43
Cc1ccc(SCCNC(=S)Nc2cc(C)ccc2C)cc1 | . | 8.28µM | - | - | - | -
CC(=O)c1c(C)oc2ccc(N(C(C)=O)S(=O)(=O)c3cccc([N+](=O)[O-])c3)cc12 | - | - | - | - | - | -
CC(NC(=O)c1cc2cc(F)ccc2[nH]1)c1ccccc1 (stereo not drawn) | -[0.00184 µM] | ? | - | - | - | -
O=C(NCc1cccs1)C(=O)c1cn(CC(=O)N2CCCC2)c2ccccc12 | ? | - | - | - | - | -
COc1ccccc1/C=N/NC(=O)CC(=O)NCCc1ccccc1 | . | . | . | . | - | .
Cc1ccc(NC(=O)N2Cc3ccccc3CC2C(=O)NC(C)(C)C)cc1 (stereo not drawn) | - | ? | - | - | - | -
Cc1ccc(C(=O)O)cc1NC(=S)NCCc1ccccc1 | - | ? | - | - | - | -
C/C(=N/NC(=O)c1ccc2c(c1)OCO2)c1cccc(NC(=O)C(C)(C)C)c1 | - | -[5.75 µM] | - | - | - | -
Cc1ccc(N(Cc2ccccc2)C(=O)c2ccc(S(=O)(=O)N3CCOCC3)cc2)cc1 | 13µM | ? | - | . | - | .
